These results are taken from PubChem BioAssay.

One assay concerns the target Albumin (Bos taurus) (UniProt P02769). Kind of assay: compounds binding labelled BSA control protein – biochemical, small-molecule microarray, Alexa647 label, 635/667 nm fluorescence, artefact control for SMM control protein annotation, profiling panel (AID 1118).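 Also: score merges 667 nm emission intensity and signal-to-noise per printed compound spot.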 Particulars: BSA-A647 binding, fluorescence 635 nm, higher = more signal.
A short description of assay [1]: probe aXIP binding to arrayed compounds – biochemical, NeuroSMM set, 635/667 nm fluorescence, primary screen (AID 1119).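 Also: probe is the protein aXip251-270 applied at 1 µg/mL to compound-printed slides; binding of probe to printed compounds measured as 667 nm fluorescence plus signal to noise.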 Particulars: small-molecule microarray, higher = more signal, called active from +8 up or from −8 down.
Assay [2] in a line: probe aNOTCH3 binding on compound microarray – biochemical, small-molecule microarray, 635/667 nm fluorescence, primary screen (AID 1120).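 Also: probe is a biotin-tagged antibody raised against NOTCH3 rather than NOTCH3 protein; score merges spot fluorescence near 667 nm with spot signal to noise.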 As to conditions: higher = more signal.
The nature of assay [3]: probe aNOTCH2 binding on compound microarray – biochemical, small-molecule microarray, 635/667 nm fluorescence, primary screen (AID 1121).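 Also: score merges feature fluorescence read at 667 nm with its signal to noise.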 As to conditions: higher = more signal.
Assay [4] concerns the target Carbonic anhydrase 2 (Homo sapiens) (UniProt P00918). Put plainly: compounds binding carbonic anhydrase 2 – biochemical, small-molecule microarray, Alexa647-labelled CAII, profiling panel (AID 1122). Particulars: CAII-A647 binding fluorescence, higher = more signal.
The nature of assay [5]: COS7 lysate on small-molecule microarray, probe aHis, 635 nm (AID 1123).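 Also: z-score combines 667nm fluorescence intensity with signal-to-noise per printed compound spot.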 Particulars: COS7 cell lysate, fluorescence, higher = more signal.
A short description of assay [6]: probe aLAP1 signal on lysate-treated microarray – cell lysate, small-molecule microarray, COS7 lysate, primary screen (AID 1124).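 Also: lysate comes from COS7 cells expressing LAP1 and is applied at 0.3 µg/mL; score merges spot fluorescence near 667 nm with signal-to-noise over triplicate slides.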 As to conditions: probe aLAP1, fluorescence, higher = more signal.
The next assay has as its system Sam68 (KHDRBS1). Kind of assay: compounds binding KHDRBS1 protein – biochemical, small-molecule microarray, 635 nm fluorescence, primary screen (AID 1125).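 Also: score merges 667 nm channel intensity with signal to noise over triplicate slides.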 Particulars: higher = more signal.
Assay [7] relates to Chordin-like protein 2 (CHRDL2). Kind of assay: compounds binding chordin-like 2 – biochemical, small-molecule microarray, 635 nm fluorescence, primary screen (AID 1126).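 Also: printed compound slides probed with Chrdl2 protein at 4 µg/mL for 1 h at 4 C; score merges 667 nm emission intensity with signal to noise over three replicate slides.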 Particulars: fluorescence 635 nm, higher = more signal.
The target of assay [8] is Concanavalin-A (Canavalia ensiformis) (UniProt P02866). Kind of assay: compounds binding concanavalin A lectin – biochemical, small-molecule microarray, Alexa647 label, 635 nm, artefact control for SMM control protein annotation, primary screen (AID 1127).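 Also: z combines 667 nm emission intensity with signal-to-noise across three replicate slides.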 As to conditions: ConA-A647 binding fluorescence, higher = more signal.
Concanavalin-A (Canavalia ensiformis), sequence (P02866 whole entry, looked up): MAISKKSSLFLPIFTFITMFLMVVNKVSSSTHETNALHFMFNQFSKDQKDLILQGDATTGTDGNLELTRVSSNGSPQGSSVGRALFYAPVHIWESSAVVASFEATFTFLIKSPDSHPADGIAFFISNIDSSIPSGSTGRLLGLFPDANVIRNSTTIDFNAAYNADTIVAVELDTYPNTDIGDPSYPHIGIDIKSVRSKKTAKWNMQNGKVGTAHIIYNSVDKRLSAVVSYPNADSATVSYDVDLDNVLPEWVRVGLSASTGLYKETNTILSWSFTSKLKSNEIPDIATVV
Assay [9] in a line: compounds binding Alexa647 anti-His antibody – biochemical, small-molecule microarray, 635 nm fluorescence, artefact control for SMM control protein annotation, primary screen (AID 1128).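 Also: score merges feature fluorescence with signal-to-noise for each printed compound spot.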 Particulars: higher = more signal.
For assay [10], the system named is Human papillomavirus type 1a E7 protein (residues 1-88). Kind of assay: HPV1a E7 small-molecule binders, primary screen, biochemical, small-molecule microarray, residues 1-88, 635 nm (AID 1129). Particulars: small-molecule microarray binding, fluorescence 635 nm; higher = more signal.
Assay [11] has as its target Focal adhesion kinase 1 (Homo sapiens) (UniProt Q05397). Kind of assay: PTK2 protein binding on printed compound slides – biochemical, small-molecule microarray, 635/667 nm fluorescence, BSA, DTT, primary screen (AID 1130).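 Also: composite of spot emission at 667 nm and signal to noise over triplicate slides.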 As to conditions: 635 nm fluorescence, higher = more signal.
Assay [12] relates to Fibrinogen (Alexa647-labelled). Put plainly: Alexa647-fibrinogen binding to printed small molecules – biochemical, small-molecule microarray, 635/667 nm fluorescence, artefact control for SMM control-protein annotation, profiling panel (AID 1131).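 Also: z-score merges 667 nm fluorescence with per-spot signal-to-noise over triplicate slides.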 Particulars: fibrinogen-A647 binding fluorescence, higher = more signal.
In assay [13] the target is Follistatin (Homo sapiens) (UniProt P19883). Kind of assay: FST protein binding to printed compounds – biochemical, small-molecule microarray, 635/667 nm fluorescence, primary screen (AID 1132). Particulars: 635 nm fluorescence, higher = more signal.
Follistatin (Homo sapiens), sequence (P19883 whole entry, looked up): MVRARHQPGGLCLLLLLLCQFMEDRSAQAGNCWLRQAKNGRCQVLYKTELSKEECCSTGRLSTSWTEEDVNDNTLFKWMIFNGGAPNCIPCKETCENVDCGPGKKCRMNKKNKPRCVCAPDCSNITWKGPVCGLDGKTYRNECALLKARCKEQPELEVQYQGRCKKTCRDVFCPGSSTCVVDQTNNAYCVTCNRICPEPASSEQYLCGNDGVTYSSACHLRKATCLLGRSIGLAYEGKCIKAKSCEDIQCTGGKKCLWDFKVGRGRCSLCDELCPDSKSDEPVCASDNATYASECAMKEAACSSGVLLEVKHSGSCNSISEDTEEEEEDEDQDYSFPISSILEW
The target in assay [14] is Fibroblast growth factor 2 (Homo sapiens) (UniProt P09038). Kind of assay: basic fibroblast growth factor binding to printed compounds – biochemical, small-molecule microarray, 635/667 nm fluorescence, primary screen (AID 1133). Particulars: FGF2, fluorescence 635/667, higher = more signal.
Fibroblast growth factor 2 (Homo sapiens), sequence (P09038 whole entry, looked up): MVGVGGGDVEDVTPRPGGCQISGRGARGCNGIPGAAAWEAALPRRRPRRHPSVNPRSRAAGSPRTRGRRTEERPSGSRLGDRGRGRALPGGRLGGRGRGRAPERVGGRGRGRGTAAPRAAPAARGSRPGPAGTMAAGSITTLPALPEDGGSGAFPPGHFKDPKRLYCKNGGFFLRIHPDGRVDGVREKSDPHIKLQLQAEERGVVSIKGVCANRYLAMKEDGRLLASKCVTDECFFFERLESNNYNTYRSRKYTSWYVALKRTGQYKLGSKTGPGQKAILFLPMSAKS
A short description of assay [15]: JC-1 mitochondrial potential readout, lung cancer cells – cell-based, A549, JC-1 fluorescence, basal, 24 h, 100 nL, profiling panel (AID 1138).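 Also: A549 lung adenocarcinoma cells under basal conditions with no added stimulus; test concentration not given here.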 As to conditions: higher = more signal.
Another assay has as its system Lefty1. Kind of assay: Lefty1 protein binding to printed compounds – biochemical, small-molecule microarray, 635/667 nm fluorescence, primary screen (AID 1139). Particulars: fluorescence 635/667, higher = more signal.
Assay [16] deals with wheat germ agglutinin (Triticum aestivum), Alexa647-labelled. Kind of assay: Alexa647-WGA lectin binding to printed small molecules – biochemical, small-molecule microarray, 635/667 nm fluorescence, artefact control for SMM control-protein annotation, profiling panel (AID 1140).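 Also: score merges 667 nm feature emission with signal to noise over triplicate slides.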 As to conditions: WGA-A647 binding, 635 nm fluorescence, higher = more signal.
For assay [17], the target named is Luciferin 4-monooxygenase (Photinus pyralis) (UniProt P08659). Put plainly: inhibition of purified Photinus pyralis luciferase – biochemical, luminescence, purified enzyme, 2006 set, primary screen (AID 1141).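 Also: cell-free assay with purified firefly luciferase at 100 ng per well in PBS; test concentration not given here.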 Particulars: purified firefly luciferase, SteadyGlo luminescence, 30 min; higher = more signal, called active from +8 up or from −8 down.
Luciferin 4-monooxygenase (Photinus pyralis), sequence (P08659 whole entry, looked up): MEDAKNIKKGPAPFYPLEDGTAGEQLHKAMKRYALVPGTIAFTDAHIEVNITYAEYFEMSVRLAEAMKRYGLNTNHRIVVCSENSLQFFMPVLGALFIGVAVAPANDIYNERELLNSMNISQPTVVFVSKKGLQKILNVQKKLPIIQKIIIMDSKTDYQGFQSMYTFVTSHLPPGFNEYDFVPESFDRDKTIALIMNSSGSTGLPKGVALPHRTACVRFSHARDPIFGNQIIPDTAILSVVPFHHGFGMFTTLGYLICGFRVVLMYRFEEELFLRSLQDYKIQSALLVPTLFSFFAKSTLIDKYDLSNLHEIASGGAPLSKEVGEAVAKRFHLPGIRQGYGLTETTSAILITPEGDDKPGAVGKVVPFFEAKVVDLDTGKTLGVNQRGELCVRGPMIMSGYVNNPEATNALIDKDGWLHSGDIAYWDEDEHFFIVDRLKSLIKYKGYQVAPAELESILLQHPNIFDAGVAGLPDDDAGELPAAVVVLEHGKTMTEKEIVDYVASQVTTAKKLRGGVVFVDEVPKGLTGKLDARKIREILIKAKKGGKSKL

Activity calls are given as the source filed them.

Focal adhesion kinase 1 (Homo sapiens), sequence (Q05397 whole entry, looked up): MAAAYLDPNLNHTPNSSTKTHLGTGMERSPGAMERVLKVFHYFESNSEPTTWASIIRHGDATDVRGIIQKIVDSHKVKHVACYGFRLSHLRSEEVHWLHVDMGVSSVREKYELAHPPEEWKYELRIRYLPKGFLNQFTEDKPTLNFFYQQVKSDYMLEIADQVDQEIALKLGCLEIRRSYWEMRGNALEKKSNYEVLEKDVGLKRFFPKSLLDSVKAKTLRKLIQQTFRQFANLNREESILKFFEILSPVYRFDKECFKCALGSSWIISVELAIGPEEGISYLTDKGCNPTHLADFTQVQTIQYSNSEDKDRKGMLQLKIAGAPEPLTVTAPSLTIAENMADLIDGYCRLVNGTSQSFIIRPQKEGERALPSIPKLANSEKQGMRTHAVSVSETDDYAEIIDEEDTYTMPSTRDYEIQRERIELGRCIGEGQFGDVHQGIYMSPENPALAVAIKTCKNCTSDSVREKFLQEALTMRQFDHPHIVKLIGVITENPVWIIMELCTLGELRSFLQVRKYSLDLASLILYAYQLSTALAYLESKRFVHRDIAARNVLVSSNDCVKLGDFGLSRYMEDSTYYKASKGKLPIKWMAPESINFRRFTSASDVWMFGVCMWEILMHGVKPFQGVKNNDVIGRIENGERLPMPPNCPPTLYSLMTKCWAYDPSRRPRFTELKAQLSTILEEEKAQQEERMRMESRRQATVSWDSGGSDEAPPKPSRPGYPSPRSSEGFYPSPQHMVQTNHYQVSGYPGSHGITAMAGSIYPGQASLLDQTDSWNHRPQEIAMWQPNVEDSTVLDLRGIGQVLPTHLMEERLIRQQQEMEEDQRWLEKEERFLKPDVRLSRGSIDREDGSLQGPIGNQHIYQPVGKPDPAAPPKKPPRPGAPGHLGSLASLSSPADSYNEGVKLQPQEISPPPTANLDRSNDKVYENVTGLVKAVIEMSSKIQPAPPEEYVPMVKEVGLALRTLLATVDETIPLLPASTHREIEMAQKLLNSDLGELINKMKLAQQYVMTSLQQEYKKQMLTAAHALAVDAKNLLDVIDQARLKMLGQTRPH
Albumin (Bos taurus), sequence (P02769 whole entry, looked up): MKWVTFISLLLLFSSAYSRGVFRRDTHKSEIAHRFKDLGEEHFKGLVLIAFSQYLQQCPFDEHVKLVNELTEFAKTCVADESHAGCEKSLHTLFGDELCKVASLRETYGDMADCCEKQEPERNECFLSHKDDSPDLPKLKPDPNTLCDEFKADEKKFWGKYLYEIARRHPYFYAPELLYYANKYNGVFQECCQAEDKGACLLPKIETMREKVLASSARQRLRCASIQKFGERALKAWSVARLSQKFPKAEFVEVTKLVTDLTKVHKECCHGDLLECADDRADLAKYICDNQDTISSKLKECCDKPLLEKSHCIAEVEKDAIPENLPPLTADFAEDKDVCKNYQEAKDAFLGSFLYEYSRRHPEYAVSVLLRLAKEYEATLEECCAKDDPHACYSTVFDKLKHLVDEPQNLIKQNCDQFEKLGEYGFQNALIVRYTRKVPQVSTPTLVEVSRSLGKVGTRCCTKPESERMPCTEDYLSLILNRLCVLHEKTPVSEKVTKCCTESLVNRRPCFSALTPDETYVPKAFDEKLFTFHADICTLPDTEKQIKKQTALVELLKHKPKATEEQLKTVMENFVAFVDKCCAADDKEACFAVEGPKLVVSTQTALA

Regarding `O=C(NCC(O)CO)[C@@]1(CCS(=O)(=O)c2ccccc2)COC(c2ccc(OCCCO)cc2)=N1` (stereo not given in full), the composite z-score with Albumin (Bos taurus) is 0.927; in assay [2], 0.241; in [3], 0.0342; in assay [4] it was 0.863; in [5], 3.35; in assay [6] it was -0.0542. The composite z-score is 0.679 with Sam68 (KHDRBS1); -0.734 in assay [7]; 0.572 in assay [8]; 2.29 in assay [9]; 1.17 in assay [10]; 0.204 in assay [11]. Besides, the composite z-score in assay [12] is 0.904; in [13], 1.36; in [14], 1.28; with Lefty1, -0.682; in assay [16], 0.41. In assay [1], the composite Z-score was 0.538 (inactive). Further, the z-score in [15] is -0.583; in assay [17] it was 0.405 (inactive).

In the case of `COC(=O)C1=CC(CCCO)=CC(c2ccc(CN3CCCC3)cc2)N(Cc2cc3c(cc2Br)OCO3)C=C1C(=O)OC` (stereo not given), the composite z-score amounted to 1.04 in the assay with Albumin (Bos taurus); 0.477 in assay [2]; 0.135 in [3]; 0.705 in assay [4]; 1.76 in assay [5]; 0.672 in assay [6]. The composite z-score in the assay with Sam68 (KHDRBS1) was 1.3; in [7], -0.384; in [8] it was 0.701; in assay [9], 0.676; in assay [10], 1.22; in assay [11], 0.473. In addition, the composite z-score worked out at 1.02 in assay [12]; 1.2 in [13]; 0.918 in assay [14]; 0.514 in the assay on Lefty1; 1 in [16]. Besides, the composite Z-score in [1] is 0.339 (inactive). For the same compound, the z-score in [15] was 0.0526; in [17], 0.197 (inactive).

For the compound `CCCCCN1CC=CC23O[C@@H]4/C=C\CCC(C)OC(=O)C4[C@H]2C(=O)N(CCCCCCO)[C@@H]3C1=O` (stereo not given in full), the composite z-score with Albumin (Bos taurus) was 0.548; in assay [2], -0.311; in [3] it was -0.164; in assay [4], 0.781; in assay [5], 0.84; in assay [6] it was 1.57. Besides, the composite z-score with Sam68 (KHDRBS1) is 0.623; in assay [7], -0.41; in [8] it was -0.296; in assay [9] it was 0.371; in assay [10], 0.229; in [11] it was 0.0767. Moreover, the composite z-score was -1.31 in assay [12]; 0.0532 in assay [13]; -0.0946 in assay [14]; 0.744 in the assay on Lefty1; -0.65 in assay [16]. For the same compound, the composite Z-score in assay [1] is 0.928 (inactive). Moreover, the figures for the z-score in assay [15] and in [17] were 1.03 and 0.0812 (inactive), respectively.

As for `C=CCNC(=O)[C@@H]1[C@H]2C(=O)O[C@H](c3ccccc3)[C@H](c3ccccc3)N2[C@H](c2ccc(O)cc2)[C@@]12C(=O)N(C(=O)OCCOC)c1ccc(C#CCCO)cc12`, the composite z-score with Albumin (Bos taurus) is -0.906; in [2], 0.364; in assay [3], -0.0191; in assay [4], 0.561; in assay [5], 1.88; in assay [6], 0.459. The composite z-score in the assay on Sam68 (KHDRBS1) was 1.29; in assay [7], 0.467; in assay [8] it was 1.17; in [9], 1.45; in [10], 0.779; in [11] it was 0.863. Moreover, the composite z-score in assay [12] was 0.389; in [13] it was 1.19; in assay [14] it was 1.25; in the assay with Lefty1 it was 0.531; in [16] it was 0.862. The composite Z-score in [1] was 0.232 (inactive). The z-score in assay [15] is 0.703; in assay [17], -0.52 (inactive).

Take `C=CCC(OC(C)=O)[C@@H]1[C@@H](N(Cc2ccc(-c3cccc(C(F)(F)F)c3)o2)C(=O)c2ccc(C)cc2)c2cc(OCCCO)ccc2N1C(=O)Cc1ccc(OC)cc1` (stereo not given in full): the composite z-score is -0.356 with Albumin (Bos taurus); -0.0311 in [2]; -0.194 in assay [3]; -0.26 in [4]; -0.333 in assay [5]; -0.27 in assay [6]. In addition, the composite z-score was -0.367 with Sam68 (KHDRBS1); 0.186 in assay [7]; 0.0203 in assay [8]; -0.139 in assay [9]; -0.269 in [10]; -0.542 in assay [11]. Further, the composite z-score in assay [12] was -0.366; in [13], 1.02; in assay [14], -0.289; in the assay on Lefty1, 0.189; in assay [16], 0.0232. For the same compound, the composite Z-score in [1] is 0.899 (inactive). The values for the z-score in assay [15] and in assay [17] were 1.36 and 0.147 (inactive), respectively.

With `CCOC(=O)C[C@H]1[C@H](OC(=O)c2ccccc2-c2ccccc2)[C@@H](NC(=O)c2ccc3ccccc3n2)c2cc(OCCCO)ccc2N1C(=O)c1ccccc1`, the composite z-score is -0.321 with Albumin (Bos taurus); 0.038 in assay [2]; -0.14 in [3]; 0.286 in assay [4]; 0.824 in assay [5]; -0.0982 in assay [6]. Moreover, the composite z-score is 1.33 in the assay on Sam68 (KHDRBS1); 0.374 in assay [7]; 0.37 in assay [8]; -0.0974 in assay [9]; 0.378 in [10]; 0.185 in assay [11]. Also, the composite z-score amounted to 0.322 in assay [12]; 0.782 in [13]; 0.16 in [14]; 0.634 in the assay with Lefty1; 0.857 in assay [16]. In assay [1], the composite Z-score was 0.311 (inactive). In addition, the z-score is 0.628 in assay [15] and 0.272 (inactive) in [17].
